# Measured values: PubChem BioAssay AID720541 (National Center for Advancing Translational Sciences (NCATS), 2013)
# About 420 (32%) of roughly 1,300 compounds were called active. Inconclusive results (about 32%) are left out. Calls come from the whole dose curve; as a rule, active = well fitted inhibition curve with a large enough effect; inconclusive = small, poorly fitted or top-dose-only effect; inactive = no such curve, though single readings can be large or run the other way. This is one part of the list.
# Target: C-terminal-binding protein 1 (Homo sapiens) (UniProt Q13363)
# Assay: qHTS for Inhibitors of the Phosphatase Activity of Eya2: Carboxyl-terminal binding protein (CtBP) Counterscreen for Cherry-picked Compounds; note: nearly all actives have a fitted effect of over 65% in size
# Settings: purified protein-protein binding, AlphaScreen, 3 h; series mostly up to 46.1 µM
# Method in brief: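 AlphaScreen using 25 nM GST-E1A with 25 nM CtBP-6xHIS; compounds at 2.5 nM–46 uM final, 2 h at room temperature, then donor/acceptor beads (20 ug/mL) for 1 h in the dark. Signal normalized to E1A peptide inhibitor (maximum inhibition) and DMSO.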
# Potency is the fitted concentration of half-maximal effect.
row,SMILES,Potency
1,Cn1c(=O)c2[nH]c(COc3ccccc3)nc2n(C)c1=O,inactive
2,CN(C)c1ccc(/C=C/C=C2/C=Cc3ccccc32)cc1,5.36 µM (active)
3,Clc1cccc(-c2ccc(CNCc3ccccn3)o2)c1,16.9 µM (active)
4,CC(=O)c1ccc(NS(=O)(=O)c2cccc(C(=O)Nc3ccccc3C(=O)O)c2)cc1,15.1 µM (active)
5,CCn1cc(C(=O)N[C@@H](C)C(=O)NCCCn2ccnc2)c(=O)c2cc3c(cc21)OCO3,inactive
6,O=C(Nc1ccccc1)C(Cl)C(=O)c1ccccc1 (stereo not drawn),inactive
7,COc1ccc(N2CCN(C(=O)Cc3ccc(Cl)cc3)CC2)cc1,inactive
8,CC1=C(/C=C/C(C)=C/C=C/C(C)=C/C(=O)Nc2ccc(O)cc2)C(C)(C)CCC1,inactive
9,COc1ccc(N2CCN(C(=O)c3cc(-c4cc(OC)ccc4OC)nc4ccccc34)CC2)cc1,13.5 µM (active)
10,CC(=O)Oc1ccc(C(=O)OCC(=O)c2c(N)n(C)c(=O)n(C)c2=O)cc1OC(C)=O,6.01 µM (active)
11,O=c1[nH]c(/C=C\c2ccc(O)cc2)nc(O)c1[N+](=O)[O-],inactive
12,CCC(=O)Nc1nc2c(OC)ccc(OC)c2s1,inactive
13,Cc1csc(NC(=O)CSc2sc3c(O)cc(=O)[nH]c3c2C#N)n1,12 µM (active)
14,O=C(CN1C(=O)c2ccccc2C1=O)Nc1nc(-c2cccc([N+](=O)[O-])c2)cs1,inactive
15,S=C(NCCCc1cnc[nH]1)NCCCN(Cc1ccc(Cl)cc1)c1ccc(-c2ccccc2)cn1,15.1 µM (active)
16,Cc1cn2c(nc(=O)c3cccnc32)s1,12 µM (active)
17,O=C(N[C@@H]1CC[C@H](CCn2cc(-c3ccccn3)nn2)O[C@@H]1CO)c1ccncc1,12 µM (active)
18,COc1ccc2c(c1)C=C/C2=C\c1ccc(N(C)C)cc1,6.75 µM (active)
19,CCOc1ccc(S(=O)(=O)N2CCN(C)CC2)cc1NC(=O)c1ccccc1F,7.57 µM (active)
20,CCc1ccc2nc3nc(C)cc(C)c3c(N)c2c1,10.7 µM (active)

row,SMILES,Potency
1,CCC(C)N(C(=O)CSc1nc(-c2cccs2)nc2ccccc12)C1CCS(=O)(=O)C1 (stereo not drawn),inactive
2,Cc1ccc(CNC(=O)c2ccc(-n3cccc3)cc2)cc1,inactive
3,COc1ccccc1OCc1ccc(C(=O)Nc2cc(OC)c(OC)c(OC)c2)o1,inactive
4,O=C(O)c1ccccc1NC(c1ccccc1)c1ccc2cccnc2c1O (stereo not drawn),1.9 µM (active)
5,CCN(CC)c1ccc(/C=C/c2c(C)cnc3ccc(C)cc23)cc1,8.49 µM (active)
6,CN(CC(=O)Nc1cccc(F)c1)C(=O)c1ccc(COc2ccccc2)cc1,inactive
7,S=C(NC1CC1)NC1CCCc2ccccc21 (stereo not drawn),inactive
8,CC(C)c1ccc2oc(-c3ccc(NC(=O)c4ncn[nH]4)cc3)nc2c1,12 µM (active)
9,CCN1CCN(c2ncnc3scc(-c4ccc(C)cc4)c23)CC1,inactive
10,COc1ccc(NC(=O)c2cc(S(=O)(=O)N3CCc4ccccc43)cn2C)cc1OC,inactive
11,CN(C)c1ccc(/C=C2\C=Cc3ccccc32)c(Cl)c1,8.49 µM (active)
12,Cc1ccccc1NC(=O)C1CCN(C(=O)N2CCOc3ccccc32)CC1,inactive
13,CCN(CC)c1ccc(NC(=O)c2ccc3c(c2)c(C)c(C)n3C)cc1,10.7 µM (active)
14,CC(=O)Oc1ccc2nonc2c1OC(C)=O,inactive
15,CN(C)c1ccc(C2C=Cc3ccccc32)c2ccccc12 (stereo not drawn),9.53 µM (active)
16,CCC(=O)N1N=C(c2ccc(C)o2)CC1c1ccc(N(C)C)cc1 (stereo not drawn),inactive
17,O=C(/C=C\c1ccccc1)Oc1cccc2cccnc12,3.38 µM (active)
18,N/C(=N\OC(=O)c1ccc2ccccc2c1)c1ccncc1,inactive
19,COc1ccc(CCn2c(=N)c(C(=O)NCC3CCCO3)cc3c(=O)n4ccccc4nc32)cc1 (stereo not drawn),12 µM (active)
20,O=c1cc2oc3cc(O)c(O)cc3c(-c3ccccc3[N+](=O)[O-])c-2cc1O,9.53 µM (active)

row,SMILES,Potency
1,O=C(Oc1ccc(Cl)c2cccnc12)C12CC3CC(CC(C3)C1)C2,inactive
2,O=C(NN1C(=O)/C(=C\c2ccc(O)c([N+](=O)[O-])c2)SC1=S)c1ccccc1Cl,12 µM (active)
3,COc1ccc2c(c1)c1nnc(SC(C)C)nc1n2C,4.78 µM (active)
4,Cc1c(C(=O)O)c(O)cc2c1C(=O)c1c(O)c([C@H]3O[C@H](CO)[C@@H](O)[C@H](O)[C@H]3O)c(O)c(O)c1C2=O,19 µM (active)
5,Nc1ccc2c(c1Cl)C(=O)c1ccc(N)c(Cl)c1C2=O,6.01 µM (active)
6,COc1ccc(N2CCN(C(c3ccco3)c3sc4nc(C)nn4c3O)CC2)cc1 (stereo not drawn),inactive
7,CCOc1ccc2c(c1)C(c1ccc(C)cc1)=NNC(c1ccc(OC)cc1)=N2,inactive
8,O=c1[nH]c(SCCOc2ccccc2F)nc2ccccc12,inactive
9,O=C(CSc1nnc2c3ccccc3c3ccccc3c2n1)Nc1ccccc1F,12 µM (active)
10,CSc1cccc(NC(=O)CCCOc2cc(=O)n(C)c3ccccc23)c1,inactive
11,N#Cc1ccc(CSc2nnc(-c3c[nH]c4ccccc34)n2-c2ccccc2)cc1,inactive
12,Cc1ccc(NC(=O)/C=C/c2ccc3c(c2)OCO3)cc1S(=O)(=O)N1CCOCC1,6.75 µM (active)
13,Cc1c(NC(=O)c2ccco2)cccc1C(=O)NN1C(=O)c2ccccc2C1=O,inactive
14,CC(C)S(=O)(=O)c1cnc(-c2ccccn2)nc1N,13.5 µM (active)
15,Cc1n[nH]c(=S)n(NC(=O)CC(=O)Nn2c(=S)[nH]nc(C)c2=O)c1=O,1.2 µM (active)
16,O=c1[nH][nH]cc1C=Nc1cc(Cl)ccc1O,8.49 µM (active)
17,Cc1ccccc1OCCn1cc(C(=S)N2CCN(C)CC2)c2ccccc21,15.1 µM (active)
18,CNC(=O)c1ccc(Nc2nnc(-c3ccc(C(N)=O)cc3)c3ccccc23)cc1,6.75 µM (active)
